Screening data from PubChem.
Most compounds without a hit are left out; they make up all but 2.6% or so of the library.
Giardia killer: Giardia lamblia killing; activity change, % at 7.66 µM, hits read low; AID 540267; Giardia lamblia trophozoite viability; 340,000 tested, 0.15% active; in the data active means activity change below about -80%; inconclusive means between about -30% and that limit;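 further: parasites exposed to compound for two days anaerobically before the ATP read; on the % scale 0 is the no-effect control and ±100 the full control effect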
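Each well holds 100 Giardia trophozoites and compound. After two days (48 hrs) at 37 deg C in anaerobic conditions, ATP is quantified by luminescence.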
uPA surface inh: blocks generation of uPA at the cell surface. Potency, µM (titrated, usually from 38.3 µM), for inactives: top-dose activity change, negative = inhibition, usual class: inhibitors. AID 540303. cell surface uPA generation assay, qHTS. 330,000 tested, 0.31% active; active means well fitted inhibition curve with a large enough effect; inconclusive means small, poorly fitted or top-dose-only effect; inactive means no such curve, though single readings can be large or run the other way; tested in mouse RAW 264.7 cells; further: potency means the concentration at half of the fitted maximal effect; on the % scale 0 is the no-effect control and ±100 the full control effect; nearly all actives have a fitted effect of over 55% in size
ATXN2 expr inh: reduces ATXN2 reporter expression in HEK-293 cells; Potency, µM (top dose mostly 57 µM), for inactives: at the top dose activity change, negative = inhibition, hits mostly inhibitors; 360,000 tested, 0.72% active; HEK-293 ATXN2-luciferase reporter, luminescence, 24 h; further: potency means the concentration at half of the fitted maximal effect; on the % scale 0 is the no-effect control and ±100 the full control effect; nearly all actives have a fitted effect of over 55% in size
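qHTS (up to 57 uM final) was run with 24 h compound exposure of reporter cells at 37 °C. Each well was multiplexed: SteadyGlo luminescence measured ATXN2-luciferase expression after a fluorogenic Gly-Phe-AFC viability readout (25 uM final).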
TGFb inhibitor: TGF-b pathway inhibition. HepG2 CAGA-GFP TGF-b/SMAD3 reporter, GFP fluorescence, 18 h; TGF-beta stimulated, 500 pg/mL final. Potency, µM (series often up to 46.1 µM), for the others: at the top dose activity, negative = inhibition, usual class: inhibitors. 410,000 tested, 1.2% active. AID 588855; further: potency means the concentration at half of the fitted maximal effect; on the % scale 0 is the no-effect control and ±100 the full control effect; nearly all actives have a fitted effect of over 65% in size
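Cell-based qHTS in HEPG2 carrying a CAGA-GFP Smad reporter; compounds added before 500 pg/mL final TGF-beta, 18 h incubation at 37 degrees C, GFP fluorescence quantified per cell by imaging cytometry.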
S2 tox: reduces viability in counter-screen for ATXN expression inhibitors; Potency, µM (titrated, usually from 56.7 µM), hits mostly cytotoxic; S2 cells (HEK-293 line with an ATXN2-luciferase reporter) viability, CellTiter-Fluor protease fluorescence, 24 h; 400,000 tested, 0.49% active; further: potency means the concentration at half of the fitted maximal effect; nearly all actives have a fitted effect of over 40% in size
HepG2 viability: kills HepG2 cells in TGF-b inhibitor counter-screen; HepG2 CAGA-GFP viability, ATP luminescence, 18 h; Potency, µM (titrated, usually from 46.1 µM), for the others: top-dose activity change, negative = cytotoxicity, usual class: cytotoxic; 410,000 tested, 0.76% active; further: potency means the concentration at half of the fitted maximal effect
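HepG2 CAGA-GFP cells (1000/well, DMEM with 1% FBS) received compound, then TGF-beta at 500 pg/mL final, and were incubated 18 hours at 37 degrees C. Viability was read by CellTiter-Glo luminescence. Media-only wells were set as complete cell-killing and DMSO as no toxicity.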
* hit, by the source's call; i = inactive; ? = inconclusive; nt = not tested or not shown. Unless noted, the call rests on the fitted dose curve; in most records, active means well fitted curve in the direction sought with a large enough effect; inconclusive means small, poorly fitted or top-dose-only effect, or another doubt; inactive means no such curve, though single readings can be large; an effect the other way counts as inactive or inconclusive.

SMILES	Giardia killer	uPA surface inh	ATXN2 expr inh	TGFb inhibitor	S2 tox	HepG2 viability
CN(CC1COCCO1)C(=O)c1cnn(-c2nccc(-c3ccccc3C(F)(F)F)n2)c1C1CC1 (stereo not given)	nt	nt	nt	nt	i	nt
CCOc1ccc2nc3cc(N)ccc3c(N)c2c1	nt	nt	13µM*	nt	?	nt
O=C(CNc1ccccc1)N/N=C/c1ccc([N+](=O)[O-])o1	-105*	-11%	?	?	i	11µM*
CCOC(=O)c1cc(OC)c2cccc(CN3CCCC(C)(C(=O)NCCOC)C3)c2c1 (stereo not given)	nt	nt	?	-27%	20µM*	-48%
OC[C@@H]1CCC[C@@H](n2cnc3c(=S)nc[nH]c32)O1	-15	nt	nt	0%	nt	-17%
CC12CCC=CC1C(c1cccc(Br)c1)N(Cc1ccccc1)C2=O (stereo not given)	-4	nt	nt	13µM*	nt	-91%
Cn1nccc1C(=O)NCC1CCC2(CCN(Cc3ccc(-c4ccc(Cl)cc4)o3)CC2)O1 (stereo not given)	nt	nt	nt	nt	i	nt
CCc1ccc(-c2nc(CN3CCC(C(=O)NCc4ccccc4OC)CC3)c(C)o2)cc1	1	-6%	nt	?	nt	14µM*
CN(C)S(=O)(=O)c1ccc(Cl)c(C(=O)Nc2nc3ccccc3[nH]2)c1	-28	7%	15%	-16%	i	-11%
O=c1[nH]c(=O)n([C@H]2O[C@H](CO)[C@@H](O)[C@@H]2O)cc1/C=C\Br	nt	nt	-9%	nt	i	nt
Cc1ccc(O)c(-c2n[nH]c3c2C(c2ccccc2F)N(Cc2ccco2)C3=O)c1 (stereo not given)	nt	nt	?	?	nt	11µM*
CCN(CC)CCn1c2ccccc2c2cnc(N)c(C#N)c21	-5	-13%	14µM*	-12%	i	-6%
Cn1c(C(=O)N2CCCC(C(=O)NCc3cccs3)C2)cc2sccc21 (stereo not given)	2	-5%	4%	?	i	-1%
CC(C)c1ccc2c(c1)CCC1C(C)(CN)CCCC21C (stereo not given)	0	3%	35µM*	?	nt	11µM*
C/C(=N/NC(=O)c1ccncc1)c1ccc(NC(=O)c2ccc(Cl)cc2Cl)cc1	-17	1%	31%	0%	i	8%
O=C(O)CCCCCC(=O)NN=C1CCCC1	nt	nt	-10%	nt	nt	nt
COc1cccc(Oc2ccc(C(F)(F)F)cc2NC(=O)CN2C(=O)NC3(CCCC3)C2=O)c1	10	-44%	-36%	18µM*	?	13µM*
O=C(N/N=C/c1ccc([N+](=O)[O-])s1)c1ccncc1	?	4%	?	?	i	13µM*
O=C(N/N=C/C(Cl)=C/c1ccccc1)c1ccc2c(c1)OCO2	18	6.3µM*	nt	8%	i	-54%
O=C1NC[C@@H](Cc2ccc(O)cc2)N(CCCCC2CCCCC2)C1=O	nt	nt	-4%	nt	i	nt
COc1cc(/C=C(\C#N)C(=O)Nc2ccc3c(c2)OCCO3)ccc1O	-7	10µM*	nt	61%	i	-15%
Oc1ccccc1-c1nc(NCc2ccccc2)c2ccccc2n1	-15	0%	-33%	-9%	i	-6%
C(/Oc1ccccc1)=C1\Nn2c(nnc2-c2cc(-c3ccccc3)n[nH]2)S1	52	nt	nt	-10%	nt	2%
CCOc1cc(Br)cc(/C=C2\SC(=Nc3ccccc3)NC2=O)c1O	-17	-25%	nt	10µM*	?	-82%
